# Assay outcomes from PubChem.
# SIRT5 block = SIRT5 desuccinylase inhibitors, primary screen, biochemical, fluorescence imaging, single point, set 5; Purified SirT5, succinyl-peptide AMC, trypsin-coupled fluorescence; inhibition, % at 15 µM; NAD-dependent protein deacylase sirtuin-5, mitochondrial (Homo sapiens), Q9NXA8; hit rate 1.1% among 330,000; AID 652115, 2013; in the data active = inhibition above about 15%
# NSD2 HMT inh = NSD2 histone methyltransferase inhibitors, primary screen, biochemical, AlphaScreen, single concentration, set 2 | NSD2 peptide methylation, 120 min | inhibition, % at 12.5 µM | hit rate 0.54% among 310,000 | AID 743445, 2014; in the data active = inhibition above about 50%
# ARNT-TACC3 inh = disruptors of ARNT/TACC3 protein interaction, primary screen, biochemical, AlphaScreen, single concentration. Transforming acidic coiled-coil-containing protein 3 (Homo sapiens), Q9Y6A5. AlphaScreen His-ARNT PAS-B/GST-TACC3 binding, luminescence; TACC3 fragment carries E629A point mutation. inhibition, % at 9.99 µM. hit rate 0.66% among 390,000. AID 623870, 2012;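 active = mean inhibition of replicates at least 50% and at least half of replicates each reaching 50%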;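 note: 0% = complete ARNT plus TACC3 wells and 100% = ARNT alone without TACC3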
# CASP6 VEID inh = human caspase-6 inhibitors, primary screen, biochemical, VEID-R110 fluorescence, single point, set 2; P55212; purified caspase-6, Z-VEID-R110 cleavage fluorescence; inhibition, % at 12.5 µM; hit rate 0.53% among 350,000;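 active = mean inhibition across replicates at least about 35%, with every replicate also reaching that limit, limit read from the data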;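 note: 0% = median of neutral control wells and 100% = no fluorescence left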
# Target sequence (P55212 24-179 limits assumed): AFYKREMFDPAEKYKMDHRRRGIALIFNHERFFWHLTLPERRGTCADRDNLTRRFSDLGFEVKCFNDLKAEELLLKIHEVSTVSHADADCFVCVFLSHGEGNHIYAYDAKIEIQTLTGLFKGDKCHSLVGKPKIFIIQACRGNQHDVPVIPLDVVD
# Target sequence (P55212 194-293 limits assumed): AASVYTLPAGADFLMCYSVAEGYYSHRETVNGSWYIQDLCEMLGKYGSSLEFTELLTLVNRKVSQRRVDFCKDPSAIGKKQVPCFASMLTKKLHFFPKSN
# PfHsp90 yeast 2 = growth inhibition of PfHsp90-expressing yeast, primary screen, antimalarial PfHsp90 inhibitor project, S. cerevisiae, BacTiter-Glo luminescence, single point, set 2; hit rate 0.32% among 310,000; BacTiter-Glo ATP, 48 h; yeast lacking PDR1 and PDR3 efflux regulators; AID 504621, 2011; inhibition, % at 9.4 µM;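 active = every replicate shows inhibition above about 80%, whatever the replicate mean, limit read from the data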;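 note: 0% = DMSO neutral controls and 100% = 20 µM radicicol positive controls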
# * = called active by the depositor; · = no result given. Compounds with a hit are over-represented: about 2.1% of the library has one in this group of screens.
SMILES,SIRT5 block,NSD2 HMT inh,ARNT-TACC3 inh,CASP6 VEID inh,PfHsp90 yeast 2
CCCNC(=O)[C@H]1[C@H](CO)[C@H]2Cn3c(cccc3=O)[C@H]2N1C(=O)C1CCCC1,3,·,-12,2,·
CC1=NN(c2cccc(Cl)c2)C(=O)C1,-2,·,28,4,6
CC(N)C(=O)NC(C(=O)NC(C)C(=O)Nc1cccc2ccccc12)C(C)C (centres undefined),0,·,·,45*,·
Cc1noc(C)c1S(=O)(=O)Nc1ccc2c(c1)CC(=O)N([C@H](C)CO)C[C@H](C)[C@H](CN(C)Cc1ccc(-c3ccccc3)cc1)O2,15*,·,·,1,·
O=C(C[C@@H]1CC[C@H]2[C@@H](COC[C@@H](O)CN2C(=O)c2cccnc2)O1)NC1Cc2ccccc2C1,1,·,-3,3,·
Cc1ccccc1-c1ccc([C@@H]2[C@@H](CO)N3CCCCN(S(=O)(=O)c4ccc(F)cc4)C[C@H]23)cc1,·,·,15,·,·
CO[C@@H]1CN(C)C(=O)c2cc(NC(=O)CC(F)(F)F)ccc2OC[C@H](C)N(C(C)=O)C[C@@H]1C,2,·,·,-3,·
C=CCNC(=S)N/N=C(\C)c1ccccn1,·,4,59*,·,19
C[C@@H]1CN([C@H](C)CO)C(=O)c2cc(NC(=O)Nc3ccc4c(c3)OCO4)ccc2O[C@@H](C)CCCCO[C@H]1CN(C)S(=O)(=O)c1cccs1,18*,·,-3,-3,·
CC(C)NC(=O)Nc1ccc2c(c1)CC(=O)N([C@@H](C)CO)C[C@H](C)[C@@H](CN(C)S(=O)(=O)c1cccs1)O2,-2,·,-17,1,·
Cc1ccccc1-c1nn[nH]n1,·,-2,-8,·,·
CO[C@H]1CN(C)C(=O)c2cc(NS(=O)(=O)c3ccccc3F)ccc2OC[C@H](C)NC[C@@H]1C,0,·,6,3,·
COc1cccc(C=NNC(=O)c2ccncc2)c1O,-1,1,69*,-16,·
CCN1C(=O)/C(=C\C(=O)c2cccs2)c2cc(Br)ccc21,-2,-9,-6,-2,103*
O=C(C1CCC1)N1[C@@H](CO)[C@@H](c2ccccc2)C12CN(Cc1ccccc1)C2,-1,·,·,0,·
C[C@H]1CN([C@@H](C)CO)C(=O)c2cc(-c3cccnc3)cnc2O[C@H]1CN(C)C(=O)Cc1cccnc1,0,·,-12,2,·
CCN(c1ccccc1)S(=O)(=O)c1ccc(Cl)c(NC(=O)CN2C(=O)NC3(CCCC3)C2=O)c1,16*,1,-4,0,1
COc1cccc(NC(=O)N2C[C@H](O)COC[C@H]3O[C@@H](CC(=O)NCCCN4CCOCC4)CC[C@@H]32)c1,·,·,3,·,·
CCCC(=O)Nc1ccc2c(c1)OC[C@@H](C)N(CCC(F)(F)F)C[C@@H](C)[C@H](OC)CN(C)C2=O,3,·,·,0,·
CCCNC(=O)N1CCC2(CC1)CN(Cc1ccc(F)cc1)[C@@H](CO)c1[nH]c3cc(OC)ccc3c12,-2,·,·,0,·
Cc1c(NC(=S)N/N=C\c2ccccc2O)c(=O)n(-c2ccccc2)n1C,3,-31,66*,1,2
Cc1nc2ncccn2c1-c1csc(Nc2ccc(N(C)C)cc2)n1,-4,25,18,4,32
C[C@H]1CN([C@@H](C)CO)C(=O)Cc2cc(NC(=O)Nc3ccc(F)cc3)ccc2O[C@@H]1CN(C)S(C)(=O)=O,18*,·,-13,-1,·
C[C@H](CO)N1C[C@H](C)[C@@H](CN(C)S(=O)(=O)c2ccc(Cl)cc2)OCCCC[C@H](C)Oc2ccc(NC(=O)CCCN(C)C)cc2C1=O,-1,·,8,-1,·
O=C1O[C@H](CO)[C@@H](O)[C@H](O)[C@H]1O,-6,·,4,-5,-7
COc1ccc(NC(=O)Nc2ccc3c(c2)CC(=O)N([C@@H](C)CO)C[C@H](C)[C@@H](CN(C)Cc2ccc(Oc4ccccc4)cc2)O3)cc1,23*,·,17,0,·
